This is a sample that favours compounds with a hit; in the whole collection about 4.6% have one here.
USP10 inh = inhibitors of human USP10 deubiquitinase. 47,000 tested, 1.1% active. Q14694. AID 1645856. purified USP10, Ub-rhodamine fluorescence, 60 min. inhibition, % at 20 µM
Target sequence (Q14694 whole entry, looked up): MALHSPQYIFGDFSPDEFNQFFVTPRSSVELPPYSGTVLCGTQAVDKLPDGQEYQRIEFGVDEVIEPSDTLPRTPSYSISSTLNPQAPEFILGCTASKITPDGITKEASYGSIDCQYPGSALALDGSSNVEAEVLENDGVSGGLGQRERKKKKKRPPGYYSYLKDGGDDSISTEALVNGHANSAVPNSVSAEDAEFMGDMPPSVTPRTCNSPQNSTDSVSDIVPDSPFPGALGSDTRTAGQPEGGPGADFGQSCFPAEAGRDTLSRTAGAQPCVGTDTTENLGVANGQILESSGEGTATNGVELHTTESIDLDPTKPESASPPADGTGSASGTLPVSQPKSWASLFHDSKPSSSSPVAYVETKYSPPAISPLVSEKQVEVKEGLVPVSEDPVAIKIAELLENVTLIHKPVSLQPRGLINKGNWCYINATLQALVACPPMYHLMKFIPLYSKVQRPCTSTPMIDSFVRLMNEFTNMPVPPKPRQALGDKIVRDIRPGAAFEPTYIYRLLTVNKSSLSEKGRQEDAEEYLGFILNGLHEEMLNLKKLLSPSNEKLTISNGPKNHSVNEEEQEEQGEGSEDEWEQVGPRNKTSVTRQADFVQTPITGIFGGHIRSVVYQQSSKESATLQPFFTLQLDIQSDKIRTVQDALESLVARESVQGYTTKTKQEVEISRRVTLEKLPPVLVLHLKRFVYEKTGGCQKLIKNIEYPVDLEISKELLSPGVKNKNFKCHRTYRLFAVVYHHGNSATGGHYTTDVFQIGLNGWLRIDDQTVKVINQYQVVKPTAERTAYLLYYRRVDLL
USP8 inh = inhibitors of human USP8 deubiquitinase. P40818. purified USP8, Ub-rhodamine cleavage fluorescence, 30 min. inhibition, % at 20 µM. 47,000 tested, 4.2% active. AID 1645853
UCHL1 block = inhibitors of human UCHL1 deubiquitinase; P09936; purified UCHL1, Ub-rhodamine cleavage fluorescence; inhibition, % at 20 µM; 47,000 tested, 0.2% active
USP7 block = human USP7 deubiquitinase inhibition; Q93009; purified USP7, Ub-rhodamine cleavage fluorescence; inhibition, % at 20 µM; 47,000 tested, 0.3% active
* hit, by the source's call. No stated cut-off is given here; in the data, active means inhibition above about 30%; inactive means the rest.

SMILES | USP10 inh | USP8 inh | UCHL1 block | USP7 block
O=C(Cn1nc2ccc(C(=O)NCc3ccccc3)cn2c1=O)Nc1ccc2c(c1)OCO2 | 12 | 1 | 1 | 2
c1coc(C(CNc2ncnc3ccccc23)N2CCCCC2)c1 (stereo not drawn) | -1 | -8 | -7 | -3
COC(=O)Nc1cccn(Cc2c(Cl)cccc2Cl)c1=O | 50* | 93* | 22 | -13
Cc1ccc(C(C(=O)NCc2ccc3c(c2)OCO3)N(C(=O)c2ccc3c(c2)OCCO3)c2cc(C)cc(C)c2)cc1 (stereo not drawn) | -6 | 8 | 2 | 5
N#Cc1ccc(Cl)cc1NC(=O)COC(=O)c1n[nH]c2ccccc12 | -9 | 34* | 3 | 2
Cc1ccc(NC(=O)c2oc3ccccc3c2NC(=O)COc2ccc(C)cc2)cc1 | 8 | -7 | -1 | 1
COc1ccc(Cl)cc1NC(=O)COC(=O)c1cc2ccccc2oc1=O | 11 | 70* | 0 | 9
O=c1cc(-c2ccc(O)c(O)c2)oc2cc(O[C@@H]3O[C@H](CO)[C@@H](O)[C@H](O)[C@H]3O)cc(O)c12 | 52* | 27 | 31* | 36*
CC(C)C(=O)N1Cc2ccccc2CC2(CCN(Cc3ccc(O)cc3)C2)C1 (stereo not drawn) | -7 | -48 | -3 | -5
O=S1(=O)CCN(CC2CCCO2)c2c(F)nc(N3CCOCC3)c(F)c21 (stereo not drawn) | -2 | -53 | -2 | -4
Cc1ccc(Cn2cc(C(=O)Nc3ccccc3C(N)=O)ccc2=O)cc1 | 22 | 54* | 3 | 10
C[C@@H]1OC2=C(C(=O)c3cccc(O)c3C2=O)[C@H](O)[C@@H]1O | 49* | 63* | 32* | -116
O=C(Nc1ccccc1)N1CCCN(Cc2c(F)cccc2Cl)CC1 | 8 | 15 | 7 | 7
Cc1ccnc(NC(=O)c2ccn(COc3ccc(F)cc3)n2)c1 | 0 | 10 | 3 | 4
CCN1CCC2(CC1)NC(=O)N(C1CCN(C(=O)Cc3ccc(C)cc3)CC1)C2=O | -1 | 8 | -1 | 2
CC(C)=CCOc1ccc(CC#N)cc1 | 4 | 3 | 0 | -17
Cc1cc(C)cc(CN2Cc3[nH]nc(C(=O)N(C)C)c3C2)c1 | -3 | -227 | -2 | -4
CN(C)C(=O)[C@@H]1C[C@@H]2CN(C(=O)c3ccccc3)CCN2[C@@]12C(=O)Nc1ccccc12 | 0 | 2 | -1 | 1
Cc1ccc(C)c(NS(=O)(=O)c2cc3n(c2)CCN(C)C3=O)c1 | 5 | 0 | -1 | 2
CN1[C@@H](CCC(=O)N2CCN(c3ccccc3)CC2)CNC(=O)[C@@H]2[C@H]1CCN2CC1CC1 | -1 | 11 | -1 | 4
O=S1(=O)CCN(Cc2cccnc2)c2c(Oc3ccccc3F)nc(F)c(Cl)c21 | -1 | 15 | 4 | -132
OCCCn1c(-c2ccccc2)cn2c(-c3ccccc3)c(-c3ccccc3)nc12 | -2 | 30 | 3 | 2
COc1cc(NC(=O)CN2CCC3(CCC2=O)NC(=O)c2ccccc2N3)cc(OC)c1 (stereo not drawn) | 5 | 10 | 3 | 4
O=C(Nc1c(C(=O)N2CCCCCC2)oc2ccccc12)C1CCCC1 | 2 | 32* | 1 | -113
O=C(Nc1ccc(-n2cccc2)c(Cl)c1)c1cccc([N+](=O)[O-])c1 | 9 | -2 | 6 | -38
SMILES | USP10 inh | USP8 inh | UCHL1 block | USP7 block
COc1c2c(cc3cc(O)c4c(=O)cc(C)oc4c13)CCC2=O | -3 | 0 | 7 | -38
COC(=O)c1c(OC)cc2c(c1C)Oc1c(Cl)c(O)c(Cl)c(C)c1C(=O)O2 | 32* | -4 | 3 | 8
CC1OC(OCC2OC(Oc3c(-c4ccc(O)c(O)c4)oc4cc(O)cc(O)c4c3=O)C(O)C(O)C2O)C(O)C(O)C1O (stereo not drawn) | -3 | -4 | -1 | -1
O=C(N[C@H]1CCCc2ccccc21)c1cc(-c2ccco2)on1 | -6 | 33* | -1 | 4
COc1ccc(OC)c(Nc2nc(-c3ccc(Cl)cc3)c(C)s2)c1 | 8 | 42* | 7 | 7
Cc1ccc(C(=O)c2cn(CC(=O)Nc3ccc4c(c3)OCO4)c3ccccc3c2=O)cc1 | 57* | 90* | 7 | 33*
Cc1nc(N2CCN(C)CC2)cc(N2CCN(C(=O)c3ccccc3Cl)CC2)n1 | -8 | -17 | -4 | -1
Cc1cc(C(F)(F)F)n(-c2ccc(NC(=O)Nc3cccc(C(F)(F)F)c3)cc2)n1 | 30* | 15 | 6 | 5
COC(=O)C(Cc1ccccc1)NC(=O)CSc1nc2ccc(Cl)cc2[nH]1 (stereo not drawn) | -1 | 43* | 1 | -18
CC1CCN(Cc2nc(-c3ccc(N4CCOCC4)nc3)no2)CC1 | 0 | 0 | -3 | -1
O=C(Nc1cc2c3c(c1)CC(=O)N3CCC2)c1ccc(F)cc1 | -1 | 33* | -1 | -1
CCOc1ccc2c(c1)c(=O)c(C(=O)c1ccc(F)cc1)cn2CC(=O)Nc1ccccc1 | 28 | 38* | -2 | 17
O=C(CCCCn1c(=O)c2ccccc2n(CC(=O)Nc2ccc(F)cc2)c1=O)NCCc1ccccc1 | 15 | 19 | 0 | 8
O=C(Nc1cccc(S(=O)(=O)N2CCOCC2)c1)C1Cc2ccccc2CN1C(=O)c1ccco1 (stereo not drawn) | -6 | 40* | -3 | -7
CCOC(=O)c1cccc(N=Cc2sc(O)c3ccccc23)c1 | -6 | -243 | -152 | -137
Cc1c(Cl)ccc2c(=O)c3c([nH]c12)CCN(CC(=O)NCc1ccc2c(c1)OCO2)C3 | -15 | 46* | -165 | -163
Cn1cc(NC(=O)Nc2cccc3ccccc23)c2ccccc21 | -11 | 89* | 7 | -5
COc1ccc(NC(=O)Cn2c(CSc3ccc(C)cc3)nc3ccccc32)cc1 | -4 | -4 | 1 | 0
CC(C)CNc1nc2c(cc1C(=O)N(C)C)CCN(Cc1cccnc1)CC2 | -3 | -39 | -3 | -1
COC(=O)c1ccccc1NC(=O)CSc1nnc(CNc2ccc(F)cc2)n1CC1CCCO1 (stereo not drawn) | 9 | 96* | 6 | -4
CC(C(=O)NCc1ccc2c(c1)OCO2)N1CCN(c2ccc(O)cc2)CC1 (stereo not drawn) | 8 | 60* | 11 | 14
N#Cc1ccccc1NC(=O)Cc1cccc2ccccc12 | 1 | -285 | 3 | 1
CCc1ccc(NC(=O)Cn2cnc3c(nc4n3CCCCC4)c2=O)cc1 | 3 | 0 | -1 | -24
Oc1sc(C=Nc2ccc(F)cc2)c2ccccc12 | 0 | 68* | 3 | -18
O=C(CCCC(=O)OCC(=O)c1ccc(F)cc1)Nc1cccc(Cl)c1 | 5 | 13 | 3 | -15
CC[C@H](C)[C@H](NC(=O)[C@H]([C@@H](C)CC)N(C)C(C)=O)C(=O)N[C@H](C(=O)N[C@@H](CC(C)C)C(=O)C1(C)CO1)[C@@H](C)O (stereo partly drawn) | 9 | 57* | 25 | -145
COc1ccc(CC(=O)OCC(=O)N2c3ccccc3NC(=O)C2(C)C)cc1 | 9 | 33* | 10 | -18
Cc1nc(C2CCCN2C(=O)c2ccnn2C)nc2c1CC(=O)N2Cc1ccc(F)cc1 (stereo not drawn) | -6 | 40* | 2 | -8

Compound activity (PubChem)
